Consider one compound from PubChem BioAssay AID540327 (National Center for Advancing Translational Sciences (NCATS), 2011).

In this experiment the target is Ubiquitin carboxyl-terminal hydrolase 1 (Homo sapiens) (UniProt O94782). Kind of experiment: Inhibitors of USP1/UAF1: Hit Validation in Primary Assay. As to conditions: Ub-Rhodamine cleavage, fluorescence kinetic read. The text has this: Deubiquitinating enzymes (DUBs) are a class of enzymes that can cleave isopeptide bond formed between the C-terminal carboxylate of ubiquitin and a lysine side-chain amino group on the target protein. Among them, ubiquitin specific proteases (USPs) constitute the largest DUB family. Human USPs are emerging as promising targets for pharmacological intervention because of their connection to a number of human diseases, including prostate, colon and breast cancer (1, 2), pediatric acute lymphoblastic leukemia (3), and familial cylindromatosis (4). The advantage of inhibiting USPs lies in the potential specificity of therapeutic intervention that can lead to better efficacy and reduce nonspecific side effects. […] This miniaturized assay has a fluorescent read-out and is used to screen the NIH Molecular Libraries Small Molecule Repository (MLSMR) in order to identify a small molecule that inhibits USP1. […]
Chain of Ubiquitin carboxyl-terminal hydrolase 1 (Homo sapiens) (O94782 whole entry, looked up): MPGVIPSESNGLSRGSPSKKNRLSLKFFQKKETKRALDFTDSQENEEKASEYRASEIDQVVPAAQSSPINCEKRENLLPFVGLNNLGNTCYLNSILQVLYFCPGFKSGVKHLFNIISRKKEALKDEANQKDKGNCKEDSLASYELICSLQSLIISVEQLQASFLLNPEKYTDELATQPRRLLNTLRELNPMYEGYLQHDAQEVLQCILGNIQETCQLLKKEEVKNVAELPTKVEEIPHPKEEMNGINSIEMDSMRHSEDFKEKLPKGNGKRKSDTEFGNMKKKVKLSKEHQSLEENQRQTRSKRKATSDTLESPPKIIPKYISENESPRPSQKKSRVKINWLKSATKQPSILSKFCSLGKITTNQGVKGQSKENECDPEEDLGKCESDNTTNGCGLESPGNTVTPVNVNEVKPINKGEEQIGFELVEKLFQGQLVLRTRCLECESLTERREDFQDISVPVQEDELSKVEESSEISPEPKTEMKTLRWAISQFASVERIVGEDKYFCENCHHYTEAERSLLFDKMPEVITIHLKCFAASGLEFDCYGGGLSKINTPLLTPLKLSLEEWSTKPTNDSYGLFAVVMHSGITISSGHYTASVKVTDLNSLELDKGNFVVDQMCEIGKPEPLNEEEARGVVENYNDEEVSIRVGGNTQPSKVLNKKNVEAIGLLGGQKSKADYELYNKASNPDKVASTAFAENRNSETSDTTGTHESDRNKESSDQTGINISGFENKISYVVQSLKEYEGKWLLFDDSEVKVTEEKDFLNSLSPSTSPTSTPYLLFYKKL
3 microliters of reagents (buffer in columns 3 and 4 as negative control and 1nM USP1/UAF1 complex in columns 1, 2, and 5-48) are dispensed into Greiner black solid bottom 1536-well assay plates. […] The plates are immediately centrifuged at 1000 rpm for 15 seconds, and subsequently transferred to a ViewLux high-throughput CCD imager (PerkinElmer) wherein kinetic measurements of fluorescence are acquired using 480 nm excitation/540 nm emission filter set (6 reads every 60 seconds, see Table 1). […]

The list shows a part of the results. Inconclusive results are not listed. The source made the active and inactive calls. Calls follow the shape of the dose curve; as a rule, active = well fitted inhibition curve with a large enough effect; inconclusive = small, poorly fitted or top-dose-only effect; inactive = flat fitted curve, though single readings scatter.

`CC(=O)c1c(O)c(C)c(O)c(Cc2c(O)c3c(c(C(=O)/C=C/c4ccccc4)c2O)OC(C)(C)C=C3)c1O`: the Potency is 41.8 µM (active).
